PNC inhibitor: blocks assembly of the perinucleolar compartment; PC3M PTB-GFP, PNC prevalence imaging, 16 h; stronger effect = lower value; activity change (PNC), negative = inhibition, % at 10 µM; 3.1% of 140,000 active; AID 2417;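 active = readout at or below -70, meaning at least 70% loss of cells showing the perinucleolar compartment, a nuclear body marking cancer cells; inconclusive = readout between -30 and a set limit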;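 note: plate controls were DMSO wells for no effect and camptothecin positive control wells for full effect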
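Read-out is percentage of cells bearing a perinucleolar compartment, from automated 20x imaging of fixed, Hoechst-stained PC3M PTB-GFP cells. Cells were seeded 4 h, then exposed 16 h to compound (23 nl of library stock) in duplicate plates.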
ALOX12 inhib: blocks human 12-lipoxygenase activity; P18054; purified 12-hLO, xylenol orange hydroperoxide absorbance; Potency, µM (series often up to 57.1 µM), inactives show top-dose activity change, negative = inhibition, actives largely listed as inhibitors; 0.12% of 150,000 active; AID 1452; note: potency is the fitted concentration of half-maximal effect; nearly all actives have a fitted effect of over 55% in size
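Hydroperoxide output read as Fe(III)-xylenol orange absorbance, 573-to-405 nm ratio, after 30 min reaction with 40 uM arachidonic acid. Enzyme: 150 nM purified human 12hLO, 15 min compound preincubation; 25 mM Hepes pH 7.0, room temperature.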
ALDH1A1 inh: blocks purified human ALDH1A1 activity | P00352 | Purified ALDH1A1, NADH fluorescence, propionaldehyde substrate | Potency, µM (series often up to 75.3 µM), inactives show top-dose activity, negative = inhibition, hits mostly inhibitors | 7.3% of 220,000 active; active = well fitted inhibition curve with a large enough effect, not every such curve was filed as active; inconclusive = small, poorly fitted or top-dose-only effect, or another doubt; inactive = no such curve, though single readings can be large or run the other way;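 note: potency is the fitted concentration of half-maximal effect; plate controls were no enzyme wells and a reference inhibitor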
Target sequence (P00352 whole entry, looked up): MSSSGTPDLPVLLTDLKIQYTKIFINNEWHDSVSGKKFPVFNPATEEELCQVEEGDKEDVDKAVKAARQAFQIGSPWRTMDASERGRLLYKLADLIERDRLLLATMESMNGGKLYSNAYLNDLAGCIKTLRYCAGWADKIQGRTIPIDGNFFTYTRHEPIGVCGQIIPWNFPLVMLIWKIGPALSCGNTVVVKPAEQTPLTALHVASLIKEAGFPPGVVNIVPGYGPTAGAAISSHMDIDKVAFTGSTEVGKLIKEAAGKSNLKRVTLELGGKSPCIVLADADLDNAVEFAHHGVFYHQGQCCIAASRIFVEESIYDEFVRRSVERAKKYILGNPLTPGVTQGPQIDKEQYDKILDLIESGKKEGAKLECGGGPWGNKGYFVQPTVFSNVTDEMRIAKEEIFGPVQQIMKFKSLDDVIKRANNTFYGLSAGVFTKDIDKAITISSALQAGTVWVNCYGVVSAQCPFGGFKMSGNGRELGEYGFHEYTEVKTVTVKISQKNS
GLA inh pH 4.5: alpha-galactosidase A (human) inhibition, pH 4.5; 230,000 tested, under 10 active; P06280; activity change, negative = inhibition, % at 105 µM; purified enzyme, 4-MU-alpha-Gal fluorescence, pH 4.5;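 note: 0% = full activity with enzyme and -100% = basal without enzyme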
HPGD block: blocks human HPGD enzyme activity | purified HPGD, NADH fluorescence kinetic, PGE2 substrate | P15428 | Potency, µM, inactives show at the top dose activity change, negative = inhibition, usual class: inhibitors | 4.3% of 150,000 active; active = well fitted inhibition curve with a large enough effect, not every such curve was filed as active; inconclusive = small, poorly fitted or top-dose-only effect, or another doubt; inactive = no such curve, though single readings can be large or run the other way; note: potency is the fitted concentration of half-maximal effect
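NADH formation kinetics: reaction with 30 uM PGE2 and 1 mM NAD+ (final), 20 nM enzyme, Tris-HCl pH 8 with Tween 20, after 15 min compound preincubation at room temperature. Fluorescence change, last versus first of five reads.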
GLA spleen mod: inhibitors or activators of human alpha-galactosidase in spleen homogenate. human spleen homogenate, 4MU-alpha-Gal fluorescence, 40 min. Potency, µM (series often up to 80 µM), inactives show at the highest dose activity change, negative = inhibition, most hits filed as inhibitors. 0.008% of 240,000 active;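 note: potency is the fitted concentration of half-maximal effect; 0% = enzyme with vehicle and -100% = no enzyme basal signal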
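Inhibition or activation of alpha-galactosidase in human spleen homogenate is scored by 4-MU fluorescence after 40 min at 37C, pH 5.0, with 1 mM substrate. AC50s come from concentration-response fitted to the Hill equation.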
Numbers without * were called inactive; ? = inconclusive; . = not tested or not shown; [ ] = dose if it differs, or a comment. This is a sample that favours compounds with a hit; in the whole collection about 10% have one here. Unless noted, calls come from the whole dose curve; as a rule, active = well fitted curve in the direction sought with a large enough effect; inconclusive = small, poorly fitted or top-dose-only effect, or another doubt; inactive = no such curve, though single readings can be large; an effect the other way counts as inactive or inconclusive. Unless noted, % is set by controls: 0 for no effect and ±100 for the full control effect.

SMILES | PNC inhibitor | ALOX12 inhib | ALDH1A1 inh | GLA inh pH 4.5 | HPGD block | GLA spleen mod
Fc1ccc(CSc2nc3ncccc3[nH]2)cc1 | 28 | -2% | -12% | 4 | -23% | 10%
NC(=S)N/N=C/c1ccccc1[N+](=O)[O-] | . | . | 22µM* | 7 | . | 5%
COC(=O)CNC(=O)c1cc(-c2ccncc2)nc2c(C)c(Cl)ccc12 | . | . | 13µM* | -5 | . | -9%
Cc1cccc(SCc2noc(C(=O)NCC3CCCO3)c2C(=O)O)c1 (stereo not drawn) | -90* | 3% | 4% | 0 | -14% | -2%
CCN1C(=O)C(O)(CC(=O)/C=C/C=C/c2ccccc2)c2ccccc21 (stereo not drawn) | 28 | 2% | ? | -5 | -22% | -16%
O=C(N/N=C/c1cc([N+](=O)[O-])ccc1O)C12CC3CC(CC(C3)C1)C2 | . | . | 0.89µM* | -12 | . | -2%
CCCCN1C(=O)/C(=C2\SC(N3CCCCC3)=NC2=O)c2ccccc21 | -17 | -3% | 10µM* | 9 | 22µM* | 3%
O=C(Nc1nccs1)c1ccccc1[N+](=O)[O-] | -15 | 1% | 10% | -1 | -10% | -3%
Nc1cc(S(N)(=O)=O)ccc1SSc1ccc(S(N)(=O)=O)cc1N | . | -28%[11.4 µM] | 2µM* | . | 5µM* | .
Nc1ccc(Oc2ccc3c(c2)C(=O)N(CC2CCCO2)C3=O)cc1 (stereo not drawn) | . | . | 28µM* | -16 | . | 3%
O=c1c(-c2cccs2)nc2cncnc2n1Cc1ccccc1 | . | . | ? | . | . | 4%
Cc1ccc(OCC(=O)O/N=C(\N)Cc2ccc([N+](=O)[O-])cc2)cc1C | . | . | . | 2 | . | 4%
O=C(CCc1nnc(CCc2c[nH]c3ccccc23)o1)NC1CCC1 | . | . | . | 3 | . | 6%
Cc1ccc(NC(=O)C(=O)NCc2ccccn2)cc1 | . | . | 0% | -4 | . | 4%
COc1ccc(-c2ccc(Nc3ccc(C(=O)N4CCOCC4)cc3)nn2)cc1OC | -2 | 1% | 0% | -1 | 18µM* | 2%
COc1cc2ccc(=O)oc2cc1O | . | -4% | ? | ? | ? | ?
CC(C)c1[nH]nc2c1C(c1cccnc1)C(C#N)=C(N)O2 (stereo not drawn) | 32 | -1% | 8.9µM* | -6 | 0% | 3%
Cc1cc(NC(=O)CCc2ccc(S(=O)(=O)N3CCOCC3)cc2)n(-c2ccccc2)n1 | -100* | -5% | 2% | -1 | -8% | 2%
CN1CCC(=O)N(C(CSc2ccc(Br)cc2)Cc2ccccc2)CC1 (stereo not drawn) | . | . | . | . | . | -6%
COc1ccc(CN2CN(S(=O)(=O)c3ccccc3)c3nc4ccccc4nc32)cc1 | . | . | . | -15 | . | 6%
Cn1c(-c2ccc3c(c2)OCO3)cnc1NCc1cccc(Cl)c1 | 7 | -17% | 14µM* | 2 | ? | -8%
CC(C)[C@@H](CC(=O)N[C@@H]1CCNC[C@H]1C(=O)N[C@H](CC(=O)N[C@@H](CCC(=O)O)CC(=O)O)Cc1ccccc1)NC(=O)C[C@H](Cc1c[nH]c2ccccc12)NC(=O)[C@@H]1CCCC[C@H]1N | . | -1% | -2% | 1 | -4% | -1%
CCc1c(C)sc(NC(=O)c2cc(C)no2)c1C#N | 33 | 1% | 13µM* | -4 | 32µM* | 2%
CCCCNC(=S)N/N=C1\C(=O)c2cccc3cccc1c23 | 21 | -1% | 13µM* | -5 | -6% | 11%
CC(=O)COc1ccc2c(-c3cccc([N+](=O)[O-])c3)cc(=O)oc2c1 | . | . | ? | 1 | . | 2%
O=C(Nc1ccccc1Cl)N1CCn2c(nc3ccccc32)C1 | -111* | 3% | -37% | -4 | -14% | 13%
O=C(CSC1=NCCN1)Nc1ccccc1 | . | -3%[11.4 µM] | 5%[13.5 µM] | . | -6% | .
O=c1nc2cccc3c2=c(/c1=C(\O)c1ccccc1)c1ccccc1c3=O | . | . | 0.63µM* | -2 | . | -13%

Source: PubChem BioAssay
